Consider 18 compounds from the supplement of paper PMC6518042.

SMILES strings stand for the structures.

One assay deals with Pectobacterium parmentieri SCC3193. As to the kind of experiment: DuctApe activity index (growth/respiration on compound as sole nutrient source, blank-subtracted) (activity index (0-3)); higher = stronger utilization of the compound, active = 3 or more. Conditions: nutrient role (plate category): carbon. How it is done: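 Biolog Phenotype Microarray plates PM1, PM2A (carbon), PM3 (nitrogen) and PM4 (phosphorus/sulfur) inoculated with P. parmentieri SCC3193 in M9-C minimal salts medium with Biolog dye A, and read in the OmniLog for 46 h. Each well was tested in triplicate and the experiment was run twice. DuctApe computed a blank-subtracted activity index (AV, 0-3) from the mean curves; growth is positive at AV >= 3 and negative at AV <= 2.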
For the compound `NCCc1ccccc1` [Phenylethylamine], the DuctApe activity index is 0 (inactive).
As for `O=C(O)CCCO` [g-Hydroxybutyric acid], the DuctApe activity index was 0 (inactive).
On to `NCCc1ccc(O)cc1` [Tyramine], for which the DuctApe activity index was 0 (inactive).
The same measure, in the same setting: then `O=C(O)CC(Br)C(=O)O` (centres undefined) [Bromosuccinic acid], with 3 (active); and `NCC(O)c1ccc(O)cc1` (racemic) [D,L-Octopamine], with 0 (inactive).
`N#C[C@H](O[C@@H]1O[C@H](CO[C@@H]2O[C@H](CO)[C@@H](O)[C@H](O)[C@H]2O)[C@@H](O)[C@H](O)[C@H]1O)c1ccccc1` [Amygdalin]: the DuctApe activity index is 0 (inactive).

Staying with this assay, now noted: nutrient role (plate category): nitrogen.
On to `NCCc1ccccc1` [b-Phenylethylamine], for which the DuctApe activity index was 0 (inactive).
On to `O=[N+]([O-])O` [Nitrate], for which the DuctApe activity index was 0 (inactive).
`O=C1NC(=O)C(=O)C(=O)N1` [Alloxan]: the DuctApe activity index is 0 (inactive).
On the same count and under the same terms, then `NCCc1ccc(O)cc1` [Tyramine], with 0 (inactive).
Still for that read-out and setting: then `CN` [Methylamine], with 0 (inactive).
Still for that read-out and setting: then `CCN` [Ethylamine], with 0 (inactive).

Staying with this assay, now noted: nutrient role (plate category): phosphate & sulphur.
Turning to `O=PO` [Hypophosphite], the DuctApe activity index was 0 (inactive).
Take `OP(O)(O)=S` [Thiophosphate]: the DuctApe activity index was 1.5 (inactive).
For `NCCP(=O)(O)O` [2-Aminoethyl Phosphonic acid], the DuctApe activity index was 0 (inactive).
With `OP(O)(=S)S` [Dithiophosphate], the DuctApe activity index was 1.5 (inactive).
The same measure, in the same setting: then `CCSCCC(N)C(=O)O` (racemic) [DL-Ethionine], with 0 (inactive); and `CN(CC(=O)O)C(=N)NP(=O)(O)O` [Phosphocreatine], with 2 (inactive).
For the compound `CCOP(=O)(OCC)OCC` [Triethyl Phosphate], the DuctApe activity index is 0 (inactive).
